# Data: PubChem BioAssay (NCATS)
# Several values for one entry are separate records, joined by “and”; a condition that tells them apart may be missing. Equal values may be shown once. Results filed as inconclusive are left out. Where a call stands in place of a potency, no number is given. The source holds several records for some structures; these can differ, active in one and inactive in another. Activity calls are given as the source filed them. Unless noted, the call rests on the fitted dose curve; in most records, active means well fitted curve in the direction sought with a large enough effect; inconclusive means small, poorly fitted or top-dose-only effect, or another doubt; inactive means no such curve, though single readings can be large; an effect the other way counts as inactive or inconclusive.
# Experiments:
# [1] = biological target: Cytochrome P450 2C9 (Homo sapiens) (UniProt P11712); test: Cytochrome P450 family 2 subfamily C member 9 (CYP2C9) small molecule antagonists: luciferase biochemical (cell-free) qHTS assay (AID 1645842; active means well fitted curve in the direction sought with a large enough effect in the repeat runs; an effect the other way counts as inactive or inconclusive; further: nearly all actives have a fitted effect of over 55% in size; further: potency means the concentration at half of the fitted maximal effect)
# How it was run: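 Luminescence, after 20 min with luciferin detection reagent, reflected CYP2C9 turnover during a 1 h NADPH-driven reaction at 37C. Enzyme-substrate mix contained 0.4% bovine serum albumin and was preincubated with compound 10 min at room temperature.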
# [2] = Primary qHTS for inhibitors of nuclear receptor binding SET domain protein 2 (NSD2) in an isogenic RCH-ACV NSD2 p.E1099K mutant (9B) (AID 1645876); further: nearly all actives have a fitted effect of over 70% in size
# [3] = Primary qHTS for inhibitors of nuclear receptor binding SET domain protein 2 (NSD2) in an RCH-ACV wild type WT cells (2C) (AID 1645877); further: nearly all actives have a fitted effect of over 70% in size; further: potency means the concentration at half of the fitted maximal effect
# [4] = biological target: Rap guanine nucleotide exchange factor 3 (Homo sapiens) (UniProt O95398); test: Confirmatory qHTS for antagonist of cAMP-regulated guanine nucleotide exchange factor 3 (EPAC1) (AID 1645880); further: nearly all actives have a fitted effect of over 55% in size
# How it was run: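 Nucleotide exchange uses 100 nM EPAC1, 250 nM RAP1B-BODIPY-GDP and 50 uM GDP, with compounds in a concentration-titration series. After 5 min at room temperature, fluorescence (480 nm ex/540 nm em) is read every 5 min for 30 min. Data are normalized to control ATA and DMSO.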
# [5] = biological target: Rap guanine nucleotide exchange factor 3 (Homo sapiens) (UniProt O95398); test: Confirmatory qHTS for agonist of cAMP-regulated guanine nucleotide exchange factor 3 (EPAC1) (AID 1645881);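 further: EPAC1 catalysed release of BODIPY-GDP from Rap1B seen as fluorescence loss; nearly all actives have a fitted effect of over 75% in size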
# [6] = biological target: Rap guanine nucleotide exchange factor 4 (Homo sapiens) (UniProt Q8WZA2); test: Confirmatory qHTS for agonist of cAMP-regulated guanine nucleotide exchange factor 4 (EPAC2) (AID 1645884);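 further: nucleotide exchange releases bodipy-GDP from Rap1 and this lowers its fluorescence; nearly all actives have a fitted effect of over 65% in size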
# [7] = biological target: Rap guanine nucleotide exchange factor 4 (Homo sapiens) (UniProt Q8WZA2); test: Confirmatory qHTS for antagonist of cAMP-regulated guanine nucleotide exchange factor 4 (EPAC2) (AID 1645885); further: nearly all actives have a fitted effect of over 25% in size; further: potency means the concentration at half of the fitted maximal effect
# [8] = biological target: Rap guanine nucleotide exchange factor 3 (Homo sapiens) (UniProt O95398); test: Counterscreen qHTS for antagonist of cAMP-regulated guanine nucleotide exchange factor 3 (EPAC1) (AID 1645888);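 further: fluorescence loss as bound BODIPY-GDP is released from Rap1B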
# How it was run: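 Rap1B-BODIPY-GDP 250 nM + GDP 50 uM; cpds 7-pt, final 9.74 nM–152 uM (activator mode) or from 7.32 nM upwards (inhibitor mode); RT; FI 480/540 nm at 5 and 30 min, then ± cAMP, reread.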
# Chain of Cytochrome P450 2C9 (Homo sapiens) (P11712 whole entry, looked up): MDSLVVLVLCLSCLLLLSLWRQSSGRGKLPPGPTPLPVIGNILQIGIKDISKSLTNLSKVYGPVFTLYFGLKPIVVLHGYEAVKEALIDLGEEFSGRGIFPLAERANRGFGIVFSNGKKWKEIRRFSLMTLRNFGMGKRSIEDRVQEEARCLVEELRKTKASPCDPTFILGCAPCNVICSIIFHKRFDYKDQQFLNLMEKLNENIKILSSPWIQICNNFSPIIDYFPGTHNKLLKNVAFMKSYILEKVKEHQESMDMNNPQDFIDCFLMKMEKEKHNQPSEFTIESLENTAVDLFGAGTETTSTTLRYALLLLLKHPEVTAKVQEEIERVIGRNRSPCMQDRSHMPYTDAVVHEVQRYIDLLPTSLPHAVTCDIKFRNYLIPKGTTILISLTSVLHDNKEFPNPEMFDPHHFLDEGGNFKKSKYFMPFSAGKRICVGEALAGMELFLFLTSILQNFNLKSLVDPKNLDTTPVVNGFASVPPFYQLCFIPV
# Chain of Rap guanine nucleotide exchange factor 3 (Homo sapiens) (O95398 whole entry, looked up): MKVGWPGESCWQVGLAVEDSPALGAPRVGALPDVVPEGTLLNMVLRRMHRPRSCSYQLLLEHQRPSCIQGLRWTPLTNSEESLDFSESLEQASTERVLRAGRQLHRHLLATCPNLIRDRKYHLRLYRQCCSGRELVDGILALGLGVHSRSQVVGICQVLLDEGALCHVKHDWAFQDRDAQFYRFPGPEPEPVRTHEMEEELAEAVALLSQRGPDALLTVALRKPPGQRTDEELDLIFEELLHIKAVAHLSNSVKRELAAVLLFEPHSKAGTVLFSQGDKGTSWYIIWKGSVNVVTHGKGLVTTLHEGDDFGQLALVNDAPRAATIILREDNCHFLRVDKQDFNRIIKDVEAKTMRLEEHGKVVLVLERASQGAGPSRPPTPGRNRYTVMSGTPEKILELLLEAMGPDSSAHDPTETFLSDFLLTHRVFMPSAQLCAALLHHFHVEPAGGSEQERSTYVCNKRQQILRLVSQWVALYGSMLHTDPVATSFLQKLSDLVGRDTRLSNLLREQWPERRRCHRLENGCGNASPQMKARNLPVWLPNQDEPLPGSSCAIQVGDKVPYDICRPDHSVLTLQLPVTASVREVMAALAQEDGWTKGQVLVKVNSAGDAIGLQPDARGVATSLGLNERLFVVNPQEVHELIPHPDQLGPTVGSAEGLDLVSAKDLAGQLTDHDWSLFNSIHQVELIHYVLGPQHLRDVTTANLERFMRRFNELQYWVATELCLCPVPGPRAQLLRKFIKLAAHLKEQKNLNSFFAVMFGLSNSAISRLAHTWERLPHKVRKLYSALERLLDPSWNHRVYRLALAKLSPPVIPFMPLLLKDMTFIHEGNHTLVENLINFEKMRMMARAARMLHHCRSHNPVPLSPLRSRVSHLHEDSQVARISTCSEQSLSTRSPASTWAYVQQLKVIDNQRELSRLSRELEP
# Chain of Rap guanine nucleotide exchange factor 4 (Homo sapiens) (Q8WZA2 whole entry, looked up): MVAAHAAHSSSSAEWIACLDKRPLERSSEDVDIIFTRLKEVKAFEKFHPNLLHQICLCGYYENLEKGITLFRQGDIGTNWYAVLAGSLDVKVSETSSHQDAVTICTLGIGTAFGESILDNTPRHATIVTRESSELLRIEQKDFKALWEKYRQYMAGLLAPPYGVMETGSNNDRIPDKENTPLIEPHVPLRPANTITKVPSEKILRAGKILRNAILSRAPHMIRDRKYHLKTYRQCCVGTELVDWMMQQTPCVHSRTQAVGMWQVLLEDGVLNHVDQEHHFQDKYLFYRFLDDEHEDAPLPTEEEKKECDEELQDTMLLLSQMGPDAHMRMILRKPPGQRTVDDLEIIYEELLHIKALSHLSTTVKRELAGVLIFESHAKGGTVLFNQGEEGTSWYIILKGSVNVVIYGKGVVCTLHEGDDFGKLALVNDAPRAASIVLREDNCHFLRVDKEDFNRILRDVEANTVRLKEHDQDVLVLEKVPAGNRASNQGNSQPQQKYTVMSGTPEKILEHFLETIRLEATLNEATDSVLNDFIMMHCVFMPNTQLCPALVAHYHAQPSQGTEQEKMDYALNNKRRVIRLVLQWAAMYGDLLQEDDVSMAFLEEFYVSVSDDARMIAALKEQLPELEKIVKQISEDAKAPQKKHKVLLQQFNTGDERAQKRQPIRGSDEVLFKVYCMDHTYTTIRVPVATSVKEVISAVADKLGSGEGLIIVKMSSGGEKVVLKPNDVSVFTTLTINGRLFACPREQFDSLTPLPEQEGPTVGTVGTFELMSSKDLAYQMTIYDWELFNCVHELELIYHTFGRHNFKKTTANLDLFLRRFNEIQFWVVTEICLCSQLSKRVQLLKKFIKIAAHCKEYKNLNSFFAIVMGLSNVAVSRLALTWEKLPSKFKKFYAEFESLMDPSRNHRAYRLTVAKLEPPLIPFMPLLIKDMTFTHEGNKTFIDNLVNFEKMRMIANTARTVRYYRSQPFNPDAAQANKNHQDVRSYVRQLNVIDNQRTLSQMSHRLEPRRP
compound,measurement,setting,value
CC[C@H](C)[C@H](N)C(=O)O,Potency,[1],inactive
same,Potency,[2],inactive
same,Potency,[3],inactive
C=CCSCC1Nc2cc(Cl)c(S(N)(=O)=O)cc2S(=O)(=O)N1 (stereo not given),Potency,[1],8.49 µM (active)
same,Potency,[2],inactive
same,Potency,[3],inactive
Cc1[nH]c(C)c(Cl)c(=O)c1Cl,Potency,[1],inactive
same,Potency,[2],inactive
same,Potency,[3],inactive
Cc1ccc(S(=O)(=O)NC(=O)NC2CCCCCCC2)cc1,Potency,[1],17.4 µM (active)
same,Potency,[2],inactive
same,Potency,[3],inactive
O=C(O)CCCc1ccccc1,Potency,[1],inactive
same,Potency,[2],inactive
same,Potency,[3],inactive
Cc1cccc(C)c1NC(=O)CC12CCCN1CCC2,Potency,[1],inactive
same,Potency,[2],inactive
same,Potency,[3],inactive
CNCc1ccccc1,Potency,[1],inactive
same,Potency,[2],inactive
same,Potency,[3],inactive
NCC1CCC(C(=O)Oc2ccc(CCC(=O)O)cc2)CC1 (stereo not given),Potency,[1],inactive
same,Potency,[2],inactive
same,Potency,[3],inactive
Cc1c(NC(C)C)c(=O)n(-c2ccccc2)n1C,Potency,[1],inactive
same,Potency,[2],inactive
same,Potency,[3],inactive
NC(=O)CCCCC1CCSS1 (stereo not given),Potency,[1],inactive
same,Potency,[2],inactive
same,Potency,[3],inactive
C[C@H]1COc2c(C3(N)CC3)c(F)cc3c(=O)c(C(=O)O)cn1c23,Potency,[1],inactive
same,Potency,[2],inactive
same,Potency,[3],inactive
O=C(OOC(=O)c1ccccc1)c1ccccc1,Potency,[1],inactive
same,Potency,[2],inactive
same,Potency,[3],inactive
NS(=O)(=O)c1cc(C2(O)NC(=O)c3ccccc32)ccc1Cl (stereo not given),Potency,[1],inactive
same,Potency,[2],inactive
same,Potency,[3],inactive
CC(=O)N(CC(O)CO)c1c(I)c(C(=O)NCC(O)CO)c(I)c(C(=O)NCC(O)CO)c1I (stereo not given),Potency,[2],inactive
same,Potency,[3],inactive
COc1ccccc1OCC(O)CO (stereo not given),Potency,[2],inactive
same,Potency,[3],inactive
CCCNC(C)(C)COC(=O)c1ccccc1,Potency,[2],inactive
same,Potency,[3],inactive
CC(C)NC[C@@H](O)COc1ccc(CC(N)=O)cc1,Potency,[2],inactive
same,Potency,[3],inactive
Cc1ccc2c(c1)c1c3n2CCNC3CCC1 (stereo not given),Potency,[2],inactive
CC(=O)OCC(=O)[C@@]1(O)CC[C@H]2[C@@H]3CCC4=CC(=O)C=C[C@]4(C)[C@@]3(F)[C@@H](O)C[C@@]21C,Potency,[1],inactive
same,Potency,[3],0.0211 µM (active)
O=C(O)c1ccccc1OP(=O)(O)O,Potency,[1],inactive
same,Potency,[2],inactive
same,Potency,[3],inactive
CCc1nnc(NS(=O)(=O)c2ccc(N)cc2)s1,Potency,[2],inactive
same,Potency,[3],inactive
CC(C)(C)C(=O)OCOC(=O)[C@@H]1N2C(=O)[C@@H](NC(=O)[C@H](N)c3ccccc3)[C@H]2SC1(C)C,Potency,[2],inactive
same,Potency,[3],inactive
C1CCN2C[C@@H]3C[C@@H](CN4CCCC[C@@H]34)[C@H]2C1,Potency,[2],inactive
same,Potency,[3],inactive
CC1(C)[C@@H](OC(=O)CCC(=O)O)CC[C@]2(C)[C@H]3C(=O)C=C4[C@@H]5C[C@@](C)(C(=O)O)CC[C@]5(C)CC[C@@]4(C)[C@]3(C)CC[C@@H]12,Potency,[1],inactive
same,Potency,[2],inactive
same,Potency,[3],inactive
same,outcome,[4],inactive
same,outcome,[5],inactive
same,outcome,[6],inactive
same,Potency,[7],4.21 µM (active) and 4.13 µM (active)
COc1ccc2cc(CCC(C)=O)ccc2c1,Potency,[1],inactive
same,Potency,[2],inactive
same,Potency,[3],inactive
same,outcome,[4],inactive
same,outcome,[5],inactive
same,outcome,[6],inactive
same,Potency,[7],8.79 µM (active) and inactive
same,outcome,[8],inactive
NC(=O)NC1NC(=O)NC1=O (stereo not given),Potency,[1],inactive
same,Potency,[2],inactive
same,Potency,[3],inactive
same,outcome,[4],inactive
same,outcome,[5],inactive
same,outcome,[6],inactive
same,Potency,[7],inactive
O=C(O)/C=C/c1ccc(Cn2ccnc2)cc1,Potency,[2],inactive
same,Potency,[3],inactive
Cc1cccc(Nc2ccccc2C(=O)O)c1C,Potency,[2],inactive
same,Potency,[3],inactive
NC(N)=NCCN1CCCCCCC1,outcome,[2],inactive [at 0.588 µM]
same,"activity change, negative = cell killing",[3],1.99% [at 0.588 µM] (inactive)
Cc1c(N(C)C)c(=O)n(-c2ccccc2)n1C,Potency,[2],inactive
same,Potency,[3],inactive
Nc1ccc(C(=O)Oc2ccccc2)c(O)c1,Potency,[2],inactive
same,Potency,[3],inactive
CCCCOC(=O)c1ccc(N)cc1,Potency,[3],inactive
Cc1ccc(S(=O)(=O)NC(=O)NC2CCCCC2)cc1,Potency,[2],inactive
same,Potency,[3],inactive
CCCCC1(COC(=O)CCC(=O)O)C(=O)N(c2ccccc2)N(c2ccccc2)C1=O,Potency,[2],inactive
same,Potency,[3],inactive
C[C@@H]1O[C@@H](OC[C@H]2O[C@@H](Oc3c(-c4ccc(O)c(O)c4)oc4cc(O)cc(O)c4c3=O)[C@H](O)[C@@H](O)[C@@H]2O)[C@H](O)[C@H](O)[C@H]1O,Potency,[1],inactive
same,Potency,[2],inactive
same,Potency,[3],inactive
CC(=O)N[C@@H](CC(C)C)C(=O)O,Potency,[2],inactive
same,Potency,[3],inactive
CC(=O)N[C@H]1[C@H]([C@H](O)[C@H](O)CO)OC(C(=O)O)=C[C@@H]1N=C(N)N,Potency,[1],inactive
same,Potency,[2],inactive
same,Potency,[3],inactive
CN[C@@H]1[C@@H](O)[C@@H](O[C@@H]2[C@H](O)[C@H](O[C@H]3OC(CN)=CC[C@H]3N)[C@@H](N)C[C@H]2N)OCC1(C)O (stereo not given in full),Potency,[2],inactive
same,Potency,[3],inactive
O[C@@H]1CO[C@H]2[C@@H]1OC[C@@H]2O,Potency,[1],inactive
same,Potency,[2],inactive
same,Potency,[3],inactive
CC(=O)OC[C@H]1O[C@@](COC(C)=O)(O[C@H]2O[C@H](COC(C)=O)[C@@H](OC(C)=O)[C@H](OC(C)=O)[C@H]2OC(C)=O)[C@@H](OC(C)=O)[C@@H]1OC(C)=O,Potency,[2],inactive
same,Potency,[3],inactive
CC(C)C[C@@H](N)C(=O)O,Potency,[2],inactive
same,Potency,[3],inactive
OCCN1C[C@H](O)[C@@H](O)[C@H](O)[C@H]1CO,Potency,[1],inactive
same,Potency,[2],inactive
same,Potency,[3],inactive
CC(C)=CCC[C@@](C)(O)[C@H]1CC=C(C)CC1,Potency,[2],inactive
CN(C/C=C/C#CC(C)(C)C)Cc1cccc2ccccc12,Potency,[2],inactive
same,Potency,[3],inactive
CCN(CC)CCOC(=O)C(c1ccccc1)c1ccccc1,Potency,[2],inactive
same,Potency,[3],inactive
CCCCCCCC(=O)OCC(O)CO (stereo not given),Potency,[2],inactive
same,Potency,[3],inactive
Cc1ccsc1/C=C/C1=NCCCN1C,Potency,[2],inactive
same,Potency,[3],inactive
CCC(C)(CN(C)C)OC(=O)c1ccccc1 (stereo not given),Potency,[2],inactive
CN1C(C)(C)CCCC1(C)C,Potency,[2],inactive
same,Potency,[3],inactive
CC(C)=CCC/C(C)=C/CO,Potency,[2],inactive
same,Potency,[3],inactive
